From PubChem BioAssay
BAZ2B inh – blocks human BAZ2B; actives 4.4% (n = 360,000); Potency, µM (doses to about 114 µM), inactives show at the highest dose activity change, negative = inhibition, hits mostly inhibitors; Q9UIF8; AlphaScreen BAZ2B-H3K14Ac peptide displacement; also: % is scaled to controls: 0 for no effect and ±100 for the full control effect; nearly all actives have a fitted effect of over 60% in size
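Complex of BAZ2B and biotin-H3K14Ac (50 nM apiece) forms over 30 min at RT, then faces library compounds up to 110 uM for another 30 min; AlphaScreen beads added, 20 min dark incubation, luminescence read.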
G9a block – G9a (human) methyltransferase inhibition | Q96KQ7 | G9a H3K9 monomethylation, AlphaScreen, 2 h | Potency, µM (series often up to 102 µM), for the others: at the top dose activity, negative = inhibition, usual class: inhibitors | actives 8.8% (n = 350,000) | AID 504332; also: % is scaled to controls: 0 for no effect and ±100 for the full control effect; nearly all actives have a fitted effect of over 75% in size
Target sequence (Q96KQ7 913-1193 limits assumed): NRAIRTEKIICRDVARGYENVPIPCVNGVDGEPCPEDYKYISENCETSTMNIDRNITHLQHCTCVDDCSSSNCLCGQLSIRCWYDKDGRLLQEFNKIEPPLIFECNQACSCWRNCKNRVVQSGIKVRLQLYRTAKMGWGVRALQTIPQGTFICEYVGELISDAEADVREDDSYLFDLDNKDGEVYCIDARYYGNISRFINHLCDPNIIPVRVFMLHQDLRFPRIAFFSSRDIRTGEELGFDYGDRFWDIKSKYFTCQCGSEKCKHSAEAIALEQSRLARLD
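Signal arises when biotinylated H3K9 peptide, once monomethylated, bridges streptavidin donor and antibody-captured acceptor beads. Enzyme at 20 nM was preincubated 15 min with test compounds; peptide 500 nM and SAM 20 uM then reacted for 2 h.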
JMJD2A Tudor inh – blocks the human JMJD2A Tudor domain | Potency, µM (titrated, usually from 114 µM), inactives show top-dose activity change, negative = inhibition, usual class: inhibitors | O75164 | actives 4.4% (n = 390,000) | AID 504339 | AlphaScreen JMJD2A-Tudor / H3K4me3 peptide binding; also: % is scaled to controls: 0 for no effect and ±100 for the full control effect; nearly all actives have a fitted effect of over 50% in size
VDR inh – vitamin D3 receptor (human) inhibition; actives 0.93% (n = 400,000); AID 504847; VDR-SRC2-3 peptide fluorescence polarization, 2 h; Potency, µM, without a hit: max response, negative = inhibition, usual class: inhibitors; P11473; also: % is scaled to controls: 0 for no effect and ±100 for the full control effect
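Reagent solutions, kept cold and dark, are dispensed first; compounds are then pinned in at 23 nl, plates briefly spun, and incubated 2 h at ambient temperature. Inhibition of VDR–SRC2-3 peptide binding is read by fluorescence polarization.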
HP1b chromo inh – blocks HP1-beta chromodomain binding to methylated histone tails | Potency, µM (top dose mostly 114 µM), inactives show top-dose activity change, negative = inhibition, hits mostly inhibitors | AlphaScreen HP1-beta / biotin-H3K9me3 peptide binding | AID 540317 | actives 0.56% (n = 390,000) | P83916; also: nearly all actives have a fitted effect of over 70% in size
Target sequence (P83916 whole entry, looked up): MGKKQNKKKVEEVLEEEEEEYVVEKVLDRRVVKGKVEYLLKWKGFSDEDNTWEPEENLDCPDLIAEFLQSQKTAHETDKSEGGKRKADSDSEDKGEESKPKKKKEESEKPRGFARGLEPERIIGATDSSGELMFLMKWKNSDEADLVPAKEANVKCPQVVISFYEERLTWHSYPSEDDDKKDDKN
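Compound inhibition of the preformed complex between 50 nM HP1-beta and 50 nM biotinylated H3K9me3 peptide was read by AlphaScreen. Buffer was PBS pH 7.4 with 0.01% Tween-20. Incubations ran 30 min at room temperature, with 10 ug/mL donor/acceptor beads.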
PLK1 PBD block – inhibitors of human PLK1 polo-box domain binding; P53350; Plk1 PBD binding of FITC phosphopeptide, fluorescence polarization; Potency, µM, for inactives: max response, negative = inhibition, hits mostly inhibitors; actives 2.8% (n = 360,000); AID 720504; also: series mostly up to about 57 µM; % is scaled to controls: 0 for no effect and ±100 for the full control effect; nearly all actives have a fitted effect of over 65% in size
The depositor's hits bear a star; ? = inconclusive; . = no result given; [ ] = dose if it differs, or a comment. A selection: hits, their analogues and other compounds. The true share with any hit is near 11%. Calls follow the shape of the dose curve; as a rule, active = well fitted curve in the direction sought with a large enough effect; inconclusive = small, poorly fitted or top-dose-only effect, or another doubt; inactive = no such curve, though single readings can be large; an effect the other way counts as inactive or inconclusive. Potency is read from the fitted curve at half-maximal effect.

SMILES	BAZ2B inh	G9a block	JMJD2A Tudor inh	VDR inh	HP1b chromo inh	PLK1 PBD block
COc1cc(/C=N/NC(=O)/C(=C\c2ccc([N+](=O)[O-])cc2)NC(=O)c2ccccc2)cc(OC)c1O	-37%	45µM*	?	12%	2%	-7%
Cc1ccc([N+](=O)[O-])c(OCCCN2CCC(Cc3ccccc3)CC2)c1	.	.	20µM*	-1%	?	8%
Cc1ccc(NC(=O)Cn2cnc3ccccc32)cc1C	-3%	1%	?	?	-12%	13µM*
Cc1ccccc1CN1CCNC(=O)C1CC(=O)NCCN1CCCCC1=O (stereo not given)	-6%	79µM*	-10%	-10%	38%	-5%
NC(=O)c1ccsc1NC(=O)COC(=O)Cc1ccccc1Cl	7%	24%[12.7 µM]	-22%	2%	26%	2%
CC1=C(C(=O)Nc2ccccn2)C(c2ccc(F)cc2)n2ncnc2N1 (stereo not given)	-3%	-45%	-16%	3%	11%	-8%
Cc1cc(OCCOCCN(C)C)ccc1Cl	?	?	28µM*	-11%	?	-2%
CC(Sc1n[nH]c(-c2ccccc2)n1)C(=O)c1c(N)n(C)c(=O)n(C)c1=O (stereo not given)	4%	50µM*	0%	-3%	31%	-8%
Cc1ccc(CC(=O)Nc2c(C(=O)N3CCN(c4ccccc4F)CC3)oc3ccccc23)cc1	-30%	-50%[59 µM]	-29%	15%	20%	.
CC(=O)c1ccc(NC(=O)CCc2c(C)nn(-c3ccc(N4CCOCC4)nn3)c2C)cc1	?	16%[59 µM]	?	?	5%	21µM*
C=CCc1ccccc1OCC(O)CN1CCN(CCN2C(=O)c3cccc4cccc(c34)C2=O)CC1 (stereo not given)	?	40µM*	?	-13%	?	-7%
Cc1cc2c(c(=O)n1Cc1ccccc1)C1O[C@](CCCCN3C(=O)c4ccccc4C3=O)(Cc3cc(C#N)ccc31)O2	?	3%[2.33 µM]	.	.	.	.
O=C(CC1NCCC[C@H]1O)Cn1cnc2cc(Br)c(Cl)cc2c1=O (stereo not given in full)	.	-50%[12.7 µM]	.	-4%	.	.
O=C1CC2(CCCC2)CC(=O)N1CCNC[C@H]1COc2ccccc2O1	.	.	.	-6%	.	.
O=C(CCCN1C(=O)/C(=C/c2ccccc2)SC1=S)Nc1ccccc1O	-20%	-45%	-15%	?	-2%	-12%
CCCN1C(=O)c2ccccc2NC1c1ccc(Cl)c(Cl)c1 (stereo not given)	1%	-2%[2.33 µM]	-17%	?	37%	21µM*
CC1(C)CN(O)CCN1O	-28%	20µM*	-17%	0%	20%	-6%
O=[N+]([O-])c1ccc(N2CCN(S(=O)(=O)c3ccccc3)CC2)cc1NCc1ccco1	-22%	-41%[59 µM]	.	.	.	.
Fc1ccc(OCCCCCN2CCCC2)cc1	2%	3%[59 µM]	-12%	1%	24%	-4%
COc1ccccc1C1=NS(=O)(=O)N(C)C(C(=O)Nc2cc(OC)c(OC)c(OC)c2)=C1	-9%	-35%[59 µM]	-23%	5%	18%	.
CC(=O)N1CCC2(CC1)C(C#N)=C(N)OC1=C2C(=O)CC(C)(C)C1	5%	2%[59 µM]	10%	6%	42%	2%
C[C@H](CO)N1C[C@H](C)[C@H](CN(C)C(=O)Nc2ccc(F)cc2)OCc2ccccc2-c2c(n(C)c3ccccc23)C1=O	.	.	.	.	.	-13%
COc1cccc(Cn2c(=O)cnc3cnc(N4CCOCC4)nc32)c1	.	9%[12.7 µM]	.	1%	.	.
Cc1cccc2cc(CN(C(=O)c3cccc(Cl)c3)c3ccccc3)c(=O)[nH]c12	2%	-4%[59 µM]	-1%	6%	53%	.
COc1ccccc1N1CCN(C(=O)/C=C/c2ccccc2)CC1	9%	14%[59 µM]	?	-9%	-23%	-24%
SMILES	BAZ2B inh	G9a block	JMJD2A Tudor inh	VDR inh	HP1b chromo inh	PLK1 PBD block
CCOC(=O)N1CCN(C(=O)CSc2nnc3[nH]c(=O)c(C)c(C)n23)CC1	-3%	14µM*	-1%	-4%	35%	1%
Cc1cccc(N2CCN(C(=O)CCS(=O)(=O)c3ccc(Br)cc3)CC2C)c1 (stereo not given)	32µM*	25µM*	?	7%	28µM*	?
CCNc1nc(NCC)n2c(SCc3nc4ccccc4c(=O)[nH]3)nnc2n1	-4%	2%[12.7 µM]	-7%	11%	25%	-7%
CC(NC(=O)CSc1nnc(CC(=O)Nc2ccc(Cl)c(Cl)c2)n1C)c1ccccc1 (stereo not given)	?	13µM*	-21%	5%	53%	-7%
COC(=O)C1(Cc2ccc(O)cc2)OC(=O)C(O)=C1c1ccc(O)cc1 (stereo not given)	79µM*	?	56µM*	0%	-26%	-18%
CCOc1ccc(NC(=O)Cn2nnc(-c3ccccc3NC(=O)c3cccs3)n2)cc1	-28%	-14%	56µM*	-15%	-5%	?
CC1CCN(CCCCOc2ccccc2Br)CC1	?	10µM*	16µM*	-23%	-17%	2%
O=c1cc(-c2ccc(O)cc2)oc2c([C@@H]3O[C@H](CO)[C@@H](O)[C@H](O)[C@H]3O)c(O)c([C@@H]3O[C@H](CO)[C@@H](O)[C@H](O)[C@H]3O)c(O)c12	-17%	?	-14%	1%	17%	-1%
CCNC(=O)C1(C)CCCN(C(=O)c2ccc(F)c(C)c2)C1 (stereo not given)	.	.	.	.	.	-2%
COc1ccc(-c2nc(CSc3nc4ncccc4[nH]3)c(C)o2)cc1OC	-16%	?	-27%	-9%	22%	.
Clc1ccccc1-c1cc(NCc2ccccc2)ncn1	.	-1%[0.501 µM]	.	45µM*	.	.
O=C(CN1CCN(Cc2ccccc2)CC1)N1CCCc2ccccc21	20µM*	?	4.5µM*	-19%	?	-14%
CC(=O)c1cccc(OCC(=O)c2cc(C)n(-c3cc(C)on3)c2C)c1	?	50µM*	-24%	-16%	-20%	-12%
O=C(NCCc1csc(-c2ccccc2)n1)c1ccco1	2%	2%	-7%[11.4 µM]	?	-4%	11µM*
CCCCCCCCCCS(=O)(=O)N/N=C/c1ccc(O)cc1	-13%	?	?	?	1%	?
